Our source for the outcome and AC50 values is PubChem BioAssay (EPA / NIEHS).

Molecules are shown by their SMILES. Activity calls are given as the source filed them. The calls were made as follows: active = hit-call score of the fitted dose curve at least 0.9, where 1 is the maximum; inactive = score below 0.9.

Read-out in assay [1]: Human Leukocyte Antigen - DR isotype (HLADR), HLA-DRA (gene 3122)
Description: BSK_BE3C_HLADR: BioMAP Diversity Plus: BE3C Assay for Human Leukocyte Antigen - DR isotype (HLADR) Biomarker Activity (AID 2283032). As to conditions: primary human bronchial epithelial cells; actives raise or lower the signal. In a few lines:
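BioMAP BE3C format: human bronchial epithelium, 24 h compound treatment, ELISA detection of HLA-DR, with bidirectional analysis relative to DMSO.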

Read-out in assay [2]: Interferon-gamma inducible Protein 10 (IP10), CXCL10 (gene 3627)
Description: BSK_BE3C_IP10: BioMAP Diversity Plus: BE3C Assay for Interferon-gamma inducible Protein 10 (IP10) Biomarker Activity (AID 2283034). The note with it: primary human bronchial epithelial cells; actives raise or lower the signal. A digest of the protocol: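 BE3C cells (human bronchial epithelial, primary); 24 h exposure; ELISA for IP-10; DMSO-referenced bidirectional fit.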

Read-out in assay [3]: Monokine induced gamma interferon (MIG), CXCL9 (gene 4283)
Description: BSK_BE3C_MIG: BioMAP Diversity Plus: BE3C Assay for Monokine induced gamma interferon (MIG) Biomarker Activity (AID 2283035).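 Also: MIG protein measured by ELISA in BE3C cultures after 24 h of dosing.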 The note with it: primary human bronchial epithelial cells; actives raise or lower the signal. A digest of the protocol: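 hu bronchial epithelial 1° cells, 24 h cpd; MIG by ELISA; bidirectional fit, DMSO = baseline.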

Read-out in assay [4]: Transforming growth factor beta 1 (TGFb1), TGFB1 (gene 7040)
Description: BSK_BE3C_TGFb1: BioMAP Diversity Plus: BE3C Assay for Transforming growth factor beta 1 (TGFb1) Biomarker Activity (AID 2283036;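 also: TGF-b1 protein level measured by ELISA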). As to conditions: primary human bronchial epithelial cells; actives raise or lower the signal. A digest of the protocol:
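TGF-b1 measured via ELISA, 24 h after chemical dosing of human bronchial epithelial cells (BE3C). Overt cytotoxicity assessed in parallel by SRB (0.1%, TCA-fixed, 560 nm); analysis bidirectional relative to DMSO.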

Read-out in assay [5]: Plasminogen activator inhibitor-1 (PAI1), SERPINE1 (gene 5054)
Kind of assay: BSK_BE3C_PAI1: BioMAP Diversity Plus: BE3C Assay for Plasminogen activator inhibitor-1 (PAI1) Biomarker Activity (AID 2283037). As to conditions: primary human bronchial epithelial cells; actives raise or lower the signal. A digest of the protocol:
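In this multiplexed primary-cell system, bronchial epithelial cells receive test chemical and are sampled at 24 h. PAI-1 is read by ELISA, with DMSO serving as negative control for bidirectional fitting.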

Read-out in assay [6]: urokinase plasminogen activator (uPA), PLAU (gene 5328)
Description: BSK_BE3C_uPA: BioMAP Diversity Plus: BE3C Assay for urokinase plasminogen activator (uPA) Biomarker Activity (AID 2283038).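 Also: uPA protein level quantified by ELISA in cell cultures; uPA read one day after compound addition.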 As to conditions: primary human bronchial epithelial cells; actives raise or lower the signal. In a few lines:
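Bronchial epithelial cells (human, primary); chemical 24 h; uPA by ELISA; bidirectional fit vs DMSO. SRB (0.1%, after 10% TCA fixation, 560 nm) in parallel cultures for cytotoxicity.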

Read-out in assay [7]: Urokinase-type plasminogen activator receptor (uPAR), PLAUR (gene 5329)
Kind of assay: BSK_BE3C_uPAR: BioMAP Diversity Plus: BE3C Assay for Urokinase-type plasminogen activator receptor (uPAR) Biomarker Activity (AID 2283039).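 Also: uPAR protein level measured by ELISA on the cells; cells exposed to compound for one day before measurement.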 As to conditions: primary human bronchial epithelial cells; actives raise or lower the signal. A digest of the protocol: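 Chemically treated human bronchial epithelial cells (lung primary) are assayed for uPAR by ELISA after 24 h, with data fitted in both directions using DMSO as negative control.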

Read-out in assay [8]: Interleukin-6 (IL6), IL6 (gene 3569)
Kind of assay: BSK_CASM3C_IL6: BioMAP Diversity Plus: CASM3C Assay for Interleukin-6 (IL6) Biomarker Activity for (AID 2283040). The note with it: primary human coronary artery smooth muscle cells; actives raise or lower the signal.

Read-out in assay [9]: Tissue plasminogen activator (tPA), PLAT (gene 5327)
Description: BSK_BE3C_tPA: BioMAP Diversity Plus: BE3C Assay for Tissue plasminogen activator (tPA) Biomarker Activity (AID 2283041).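 Also: tPA level quantified by ELISA one day after compound addition.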 The note with it: primary human bronchial epithelial cells; actives raise or lower the signal. In a few lines: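 Using human lung primary bronchial epithelial cells, tPA was measured by ELISA 24 h after dosing; data fitted relative to DMSO.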

Read-out in assay [10]: Interleukin-8 (IL8), CXCL8 (gene 3576)
Description: BSK_CASM3C_IL8: BioMAP Diversity Plus: CASM3C Assay for Interleukin-8 (IL8) Biomarker Activity (AID 2283042).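 Also: IL-8 protein level quantified by ELISA.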 As to conditions: primary human coronary artery smooth muscle cells; actives raise or lower the signal.

Read-out in assay [11]: Human Leukocyte Antigen - DR isotype (HLADR), HLA-DRA (gene 3122)
Kind of assay: BSK_CASM3C_HLADR: BioMAP Diversity Plus: CASM3C Assay for Human Leukocyte Antigen - DR isotype (HLADR) Biomarker Activity (AID 2283043).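 Also: cell-surface HLA-DR protein level quantified by ELISA.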 The note with it: primary human coronary artery smooth muscle cells; actives raise or lower the signal.

Read-out in assay [12]: Macrophage colony-stimulating factor (MCSF), CSF1 (gene 1435)
Kind of assay: BSK_CASM3C_MCSF: BioMAP Diversity Plus: CASM3C Assay for Macrophage colony-stimulating factor (MCSF) Biomarker Activity (AID 2283044).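 Also: M-CSF protein amount quantified by ELISA after 24 h exposure.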 As to conditions: primary human coronary artery smooth muscle cells; actives raise or lower the signal.

Read-out in assay [13]: Low-density lipoprotein receptor (LDLR), LDLR (gene 3949)
Description: BSK_CASM3C_LDLR: BioMAP Diversity Plus: CASM3C Assay for Low-density lipoprotein receptor (LDLR) Biomarker Activity (AID 2283045).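 Also: LDLR protein level on the cell surface quantified by ELISA.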 As to conditions: primary human coronary artery smooth muscle cells; actives raise or lower the signal.

Read-out in assay [14]: Monocyte Chemoattractant Protein-1 (MCP1), CCL2 (gene 6347)
Description: BSK_CASM3C_MCP1: BioMAP Diversity Plus: CASM3C Assay for Monocyte Chemoattractant Protein-1 (MCP1) Biomarker Activity (AID 2283046).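 Also: MCP-1 level quantified by ELISA 24 h after dosing.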 As to conditions: primary human coronary artery smooth muscle cells; actives raise or lower the signal.

Assay [15] can be described thus: BSK_CASM3C_Proliferation: Cell Proliferation Assessment in the BioMAP Diversity Plus: CASM3C Assay (AID 2283047).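 Also: sulforhodamine B total protein stain as relative cell number at 560 nm; sub-confluent cells exposed 48 h before staining; fitted both ways against DMSO so gain or loss of cell number.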 As to conditions: primary human coronary artery smooth muscle cells.
Read-out in assay [16]: Monokine induced gamma interferon (MIG), CXCL9 (gene 4283)
Kind of assay: BSK_CASM3C_MIG: BioMAP Diversity Plus: CASM3C Assay for Monokine induced gamma interferon (MIG) Biomarker Activity (AID 2283048).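 Also: MIG protein level measured by ELISA.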 As to conditions: primary human coronary artery smooth muscle cells; actives raise or lower the signal.

Read-out in assay [17]: serum amyloid A (SAA), SAA1 (gene 6288)
Kind of assay: BSK_CASM3C_SAA: BioMAP Diversity Plus: CASM3C Assay for serum amyloid A (SAA) Biomarker Activity (AID 2283049).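 Also: SAA protein level quantified by ELISA.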 The note with it: primary human coronary artery smooth muscle cells; actives raise or lower the signal.

Read-out in assay [18]: Thrombomodulin, THBD (gene 7056)
Kind of assay: BSK_CASM3C_Thrombomodulin: BioMAP Diversity Plus: CASM3C Assay for Thrombomodulin Biomarker Activity (AID 2283051).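 Also: thrombomodulin protein level measured by ELISA 24 h after dosing.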 As to conditions: primary human coronary artery smooth muscle cells; actives raise or lower the signal.

The nature of assay [19]: BSK_CASM3C_SRB: Viability Assessment in the BioMAP Diversity Plus: CASM3C Assay (AID 2283050).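 Also: total protein by SRB staining as cytotoxicity measure in parallel cultures; cells exposed to compound for 24 h.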 The note with it: primary human coronary artery smooth muscle cells.

Consider `C[C@]12C=CC(=O)C=C1CC[C@@H]1[C@@H]2C(=O)C[C@@]2(C)[C@H]1CC[C@]2(O)C(=O)CO`, for which the outcome in assay [1], in assay [2], in assay [3], in assay [4], in assay [5] and in [6] was inactive. For the same compound, the result in assay [7], in assay [9], in [11], in assay [13], in [15] and in assay [16] was inactive. The outcome in [18] was inactive. Also, the AC50 in [8] is 704 nM (active); in [10] it was 184 nM (active); in assay [12], 243 nM (active); in [14], 242 nM (active); in [17], 699 nM (active).
With `CCCCCCC(=O)OCC`, the outcome in assay [1], in assay [2], in [3], in assay [4], in assay [5] and in [6] was inactive. For the same compound, the outcome in assay [7], in assay [8], in assay [9], in assay [10], in assay [11] and in [12] was inactive. For the same compound, the result in assay [13], in [14], in assay [15], in assay [16], in [17] and in [19] was inactive. The result in assay [18] was inactive.
In the case of `Oc1ccc2c(c1)OC[C@@H](N1CCC(O)(c3ccc(F)cc3)CC1)[C@H]2O`, the result in assay [1], in assay [2], in assay [3], in [5], in assay [6] and in assay [7] was inactive. The outcome in [8], in assay [9], in assay [10], in [11], in assay [12] and in assay [13] was inactive. Besides, the outcome in assay [14], in [15], in assay [16], in assay [17], in [19] and in [18] was inactive.
Regarding `Cc1cccc(C)c1O`, the outcome in [1], in assay [2], in assay [3], in [5], in [6] and in assay [7] was inactive. In addition, the outcome in assay [8], in [9], in [10], in assay [11], in assay [12] and in assay [13] was inactive. The result in [14], in assay [15], in assay [16], in assay [17], in assay [19] and in [18] was inactive.
In the case of `CCOC(=O)C(C)(C)Oc1ccc(Cl)cc1`, the outcome in assay [1], in assay [2], in assay [3], in assay [5], in assay [6] and in assay [7] was inactive. In addition, the outcome in assay [8], in [9], in [10], in [11], in assay [12] and in [13] was inactive. Moreover, the outcome in assay [14], in assay [15], in [16], in [17], in [19] and in assay [18] was inactive.
Turning to `C=CCc1ccc(O)c(OC)c1`, the result in assay [1], in assay [2], in [3], in assay [5], in assay [6] and in assay [7] was inactive. Besides, the result in assay [8], in assay [9], in assay [10], in assay [11], in assay [12] and in assay [13] was inactive. The outcome in assay [14], in assay [15], in assay [16], in assay [17], in assay [19] and in assay [18] was inactive.
As to `CC(=O)C(C)=CC1C(C)=CCCC1(C)C` (stereo not given), the outcome in assay [1], in [2], in assay [3], in assay [5], in assay [6] and in assay [7] was inactive. In addition, the result in assay [8], in assay [9], in assay [10], in [11], in [12] and in [13] was inactive. Besides, the outcome in assay [14], in assay [15], in assay [16], in assay [17], in [19] and in assay [18] was inactive.
With `O=C(O)CCCCC(=O)O`, the outcome in assay [1], in assay [2], in [3], in assay [5], in assay [6] and in assay [7] was inactive. Also, the outcome in assay [8], in assay [9], in assay [10], in assay [11], in [12] and in [13] was inactive. Further, the result in assay [14], in [15], in assay [16], in assay [17], in assay [19] and in [18] was inactive.

In general, AC50 refers to the concentration giving half of the maximal activity seen.
